KCNH2 3.1 block: qHTS for Inhibitors of KCHN2 3.1: Mutant qHTS | Potassium voltage-gated channel subfamily H member 2, brain isoform KCNH2 3.1 (human) | U2OS KCNH2 3.1, thallium flux FluxOr; hits give low values | activity change, % (tested at about 1.8 µM) | 340,000 compounds, 0.95% hits;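 active = maximum activity change below -70%; inconclusive = maximum activity change from -70% to -50%; inactive = maximum activity change above -50%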;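 note: thallium influx rate constant from kinetic fluorescence after stimulation buffer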
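Normalized rate constant (relative to positive and negative DMSO controls) derived from a 2 min kinetic fluorescence read after stimulation; U2OS cells expressing the 3.1 isoform via virus at 1.77 x 10^8 /mL.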
KCNH2 WT inh: qHTS for Inhibitors of KCHN2 3.1: Wildtype qHTS; Voltage-gated inwardly rectifying potassium channel KCNH2 (Homo sapiens), Q12809; U2OS, BacMam KCNH2, thallium flux FluxOr; hits give low values; activity change, % at 1.84 µM; 340,000 compounds, 0.37% hits; AID 720551, 2013;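 active = maximum activity change below -70%; inconclusive = maximum activity change between -70% and -50%; inactive = maximum activity change above -50%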
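U2OS cells transduced with wild-type KCNH2 virus are loaded with FluxOr dye for 45 min, and thallium flux is measured in kinetic reads before and after stimulation buffer. Rate constants are normalized to DMSO controls.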
CtBP-E1A inh: qHTS Assay for Inhibitors of the CtBP/E1A Interaction | activity change, % (test concentration not listed) | AlphaScreen GST-E1A/His-CtBP binding, 1536-well; hits give low values | 340,000 compounds, 0.49% hits
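Protein mix (5X: 125 nM each GST-E1A, His-CtBP) was incubated with pinned compound 2 h at 37 deg C in dark, in 50 mM Tris pH 8.0 buffer with 300 mM NaCl. Glutathione donor and nickel acceptor beads followed; AlphaScreen signal read after 1 h.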
Six1-Eya2 inh: qHTS Assay for Inhibitors of the Six1/Eya2 Interaction; 360,000 compounds, 0.56% hits; activity change, % (concentration not given with the values); AlphaScreen GST-Six1/His-Eya2 binding, biochemical; hits give low values
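Homogeneous AlphaScreen proximity assay pairing GST-Six1 with His-tagged Eya2 (added as 5X mix: 250 nM and 500 nM) in 50 mM Tris pH 8.0, 300 mM NaCl, 1 mM TCEP. Glutathione donor and nickel acceptor beads; 1 h, 37 °C, dark.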
JMJD2E inh: qHTS Assay for Inhibitors of Human Jumonji Domain Containing 2E (JMJD2E); Potency, µM (doses to about 57.1 µM), inactives show top-dose activity change, negative = inhibition, actives largely listed as inhibitors; 230,000 compounds, 1.6% hits; JMJD2E catalytic domain, FDH-coupled NADH fluorescence (FDH is formaldehyde dehydrogenase);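 note: potency is the fitted concentration of half-maximal effect; 0% = wells with enzyme and -100% = buffer wells without enzyme; nearly all actives have a fitted effect of over 50% in size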
* hit, by the source's call. Compounds with a hit are over-represented: about 2% of the library has one in this group of screens. Cut-off read from the data, not from the text of the source, unless noted: active = activity change below about -65%; inconclusive = mostly about -30% to -63%; inactive = weaker than that. Unless noted, % is set by controls: 0 for no effect and ±100 for the full control effect.

Results for COc1cccc(C(=O)N2CCCc3ccccc32)c1OC ?
KCNH2 3.1 block: 3; KCNH2 WT inh: -9; CtBP-E1A inh: -2; Six1-Eya2 inh: 5

What do the screens show for `Cc1cc(C(=O)COC(=O)c2cc(O)c3ccccc3c2O)c(C)n1CC1CCCO1` (stereo unspecified)?
KCNH2 3.1 block: 10; KCNH2 WT inh: 18; CtBP-E1A inh: -7; Six1-Eya2 inh: -13; JMJD2E inh: 28µM*

What do the screens show for `COc1ccccc1C1c2[nH]c3ccccc3c2CCN1Cc1cnc(C)s1` (stereo unspecified)?
KCNH2 3.1 block: -3; KCNH2 WT inh: -2; Six1-Eya2 inh: -2; JMJD2E inh: inconclusive

What do the screens show for `COC(=O)c1sc(S(=O)(=O)N2CCCCC2)c(C(=O)OC)c1C`?
KCNH2 3.1 block: -187*; KCNH2 WT inh: -1; CtBP-E1A inh: -4; Six1-Eya2 inh: -5; JMJD2E inh: 3%

Results for O=C(CCCN1C(=O)/C(=C\c2ccccc2)SC1=S)Nc1ccc(O)cc1C(=O)O ?
KCNH2 3.1 block: -116*; KCNH2 WT inh: 2; Six1-Eya2 inh: -19

Results for CCc1ccc(Nc2n[n+](-c3ccccc3)c(-c3cccc(C)c3)s2)cc1 ?
KCNH2 3.1 block: 18; KCNH2 WT inh: -10; CtBP-E1A inh: 1; Six1-Eya2 inh: -1

How did COC(=O)c1ccc(-n2c(C)cc(C(=O)CSc3ccc(NC(C)=O)cc3)c2C)cc1 do in these assays?
KCNH2 3.1 block: -120*; KCNH2 WT inh: 2; CtBP-E1A inh: -14; Six1-Eya2 inh: -20; JMJD2E inh: -10%

How did CCOc1ccc2c(ccc(/C=C/c3cc(C)c4cccnc4c3O)[n+]2C)c1 do in these assays?
KCNH2 3.1 block: -8; KCNH2 WT inh: 23; CtBP-E1A inh: -94*; Six1-Eya2 inh: -90*

How did O=C(CSc1ccc(-c2ccccn2)nn1)NC1CCCCC1 do in these assays?
KCNH2 3.1 block: -4; KCNH2 WT inh: 0; CtBP-E1A inh: -72*; Six1-Eya2 inh: -90*; JMJD2E inh: inconclusive

Results for COc1ccc(N2CCN(Cc3cc4c(cc3O)CCC4)CC2)cc1 ?
KCNH2 3.1 block: -43; KCNH2 WT inh: 23; CtBP-E1A inh: -65*; Six1-Eya2 inh: inconclusive; JMJD2E inh: -5%

Results for Cc1cccc(NC(=O)CCCC(=O)OC(C)C(=O)c2ccccc2)c1 (stereo unspecified) ?
KCNH2 3.1 block: 7; KCNH2 WT inh: -1; CtBP-E1A inh: 6; Six1-Eya2 inh: 0

How did Cc1[nH]c2ccccc2c1/C=C/C(=O)c1ccccc1 do in these assays?
KCNH2 3.1 block: -86*; KCNH2 WT inh: -28; CtBP-E1A inh: 23; Six1-Eya2 inh: 9; JMJD2E inh: 6%

What do the screens show for `COc1ccc(Cn2c(=O)[nH]c3cc(C(=O)N4CCN(c5ccccc5)CC4)ccc3c2=O)cc1`?
KCNH2 3.1 block: -3; KCNH2 WT inh: 11; CtBP-E1A inh: 20; Six1-Eya2 inh: 1

What do the screens show for `NC(=O)CC(NC(=O)c1ccccc1)c1ccc(NC2CCN(Cc3ccccc3)CC2)c([N+](=O)[O-])c1` (stereo unspecified)?
KCNH2 3.1 block: 2; KCNH2 WT inh: -6; CtBP-E1A inh: -2; Six1-Eya2 inh: 1

What do the screens show for `O=C(CBr)Nc1c2c(nn1-c1ccccc1)CSC2`?
KCNH2 3.1 block: -8; KCNH2 WT inh: 0; CtBP-E1A inh: 33; Six1-Eya2 inh: 14

What do the screens show for `COc1ccccc1-n1cnnc1SCC(=O)NC1CCCCC1`?
KCNH2 3.1 block: -12; KCNH2 WT inh: -11; CtBP-E1A inh: 8; Six1-Eya2 inh: 5

Results for CCNCCC(CCC(C)C)c1ccc2c(c1)OCO2 (stereo unspecified) ?
KCNH2 3.1 block: -99*; KCNH2 WT inh: -79*; CtBP-E1A inh: 2; Six1-Eya2 inh: -1; JMJD2E inh: inconclusive

What do the screens show for `Cc1ccnc(NC(=O)c2cc([N+](=O)[O-])cc([N+](=O)[O-])c2)c1`?
KCNH2 3.1 block: -89*; KCNH2 WT inh: -3; CtBP-E1A inh: 2; Six1-Eya2 inh: -8; JMJD2E inh: -12%

What do the screens show for `COc1ccc2c(c1)c1ncn(CCCN3CCOCC3)c(=O)c1n2C`?
KCNH2 3.1 block: 3; KCNH2 WT inh: 23; CtBP-E1A inh: -27; Six1-Eya2 inh: -29; JMJD2E inh: inconclusive

How did Oc1c(C(c2ccc(Cl)cc2)N2CCCC2)cc(Cl)c2cccnc12 (stereo unspecified) do in these assays?
KCNH2 3.1 block: -23; KCNH2 WT inh: 1; Six1-Eya2 inh: inconclusive; JMJD2E inh: inconclusive

What do the screens show for `CC1C(=O)CC(c2ccc([N+](=O)[O-])cc2)NC1c1ccc([N+](=O)[O-])cc1` (stereo unspecified)?
KCNH2 3.1 block: -71*; KCNH2 WT inh: -22; CtBP-E1A inh: 0; Six1-Eya2 inh: -11; JMJD2E inh: 0%

How did NC1=NC(=O)/C(=C/c2ccc(-c3ccc(S(N)(=O)=O)cc3)o2)S1 do in these assays?
KCNH2 3.1 block: 14; KCNH2 WT inh: 0; Six1-Eya2 inh: inconclusive

How did CCC(=O)Nc1cccc(-c2nnc(SCC(=O)c3ccccc3)n2C)c1 do in these assays?
KCNH2 3.1 block: -91*; KCNH2 WT inh: 0; CtBP-E1A inh: -8; Six1-Eya2 inh: -2; JMJD2E inh: 3%

How did O=C(CSc1nnc(SCc2ccccc2)s1)NNC(=S)Nc1ccccc1 do in these assays?
KCNH2 3.1 block: -1; KCNH2 WT inh: -85*; CtBP-E1A inh: 2; Six1-Eya2 inh: 0; JMJD2E inh: -1%

How did COc1cccc(/C=N/NC(=O)CSc2ccccc2C)c1O do in these assays?
KCNH2 3.1 block: -12; KCNH2 WT inh: 0; CtBP-E1A inh: -3; Six1-Eya2 inh: inconclusive; JMJD2E inh: 28µM*

Results for O=C(CSc1ncccn1)NC(=O)Nc1ccc2c(c1)OCCO2 ?
KCNH2 3.1 block: 2; KCNH2 WT inh: -7; CtBP-E1A inh: 5; Six1-Eya2 inh: -6; JMJD2E inh: 0%

What do the screens show for `O=C(CNC(=O)c1ccco1)Nc1ccc(S(=O)(=O)N2CCCC2)cc1`?
KCNH2 3.1 block: -5; KCNH2 WT inh: 0; CtBP-E1A inh: 1; Six1-Eya2 inh: -1; JMJD2E inh: 4%

Results for CC(=O)Nc1ccc(S(=O)(=O)N2C3CCCC2CC(NC(=O)C2CCCCC2)C3)cc1 (stereo unspecified) ?
KCNH2 3.1 block: -6; KCNH2 WT inh: 6; CtBP-E1A inh: -3; Six1-Eya2 inh: -67*; JMJD2E inh: -1%

Results for CCOC(=O)C1(Cc2ccccc2C)CCCN(C(=O)COC)C1 (stereo unspecified) ?
KCNH2 3.1 block: -107*; KCNH2 WT inh: 7; CtBP-E1A inh: -17; Six1-Eya2 inh: 2

Results for Cc1ccc(O)c(NC(=O)CSc2n[nH]c(-c3ccccc3)n2)c1 ?
KCNH2 3.1 block: 12; KCNH2 WT inh: 13; CtBP-E1A inh: -2; Six1-Eya2 inh: -3

Results for CC(C)C(C)NC(=O)COc1ccc(Sc2ccc(OCC(=O)NC(C)C(C)C)cc2)cc1 (stereo unspecified) ?
KCNH2 3.1 block: 0; KCNH2 WT inh: -8; CtBP-E1A inh: -4; Six1-Eya2 inh: -4; JMJD2E inh: -5%

Assay outcomes as filed in PubChem.
